Consider eight compounds from PubChem BioAssay (NCATS).

A short description of assay [1]: S16 Schwann cell viability assay (CellTiter-Glo assay) (AID 624031).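 Note: native untransfected S16 rat Schwann cells; nearly all actives have a fitted effect of over 70% in size.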 The procedure, abridged:
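Rat S16 Schwann cells without reporter constructs received compound or DMSO for 24 h at 37 °C under 5% CO2. Cellular ATP was then quantified by CellTiter-Glo luminescence, with vehicle wells defined as 0% activity and cell-free wells as reference.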
For orientation: ATP-based viability assays read luminescence as a measure of living cells.

A short description of assay [2]: S16 Schwann cell PMP22 intronic element beta-lactamase assay (AID 624044; calls by dose curve; note: nearly all actives have a fitted effect of over 15% in size). The essentials: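 Beta-lactamase reporter under a PMP22 intronic regulatory element in stable S16 rat Schwann cells; 24 h compound exposure. 460 nm blue signal normalized between DMSO (0%) and potassium clavulanate, with 535 nm FRET tracking viability; curves classed by r2 and response.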

The next assay has as its system 3D7. The experiment in a line: qHTS profiling for inhibitors of Plasmodium falciparum proliferation (AID 504749). Note: nearly all actives have a fitted effect of over 60% in size. Note: potency is the fitted concentration of half-maximal effect. As to conditions: P. falciparum in erythrocytes, SYBR Green DNA, 72 h; series mostly up to 12.8 µM. The essentials: (§1)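 SYBR Green fluorescence of parasite DNA, read after lysis and overnight dark incubation, measured growth over 72 h in erythrocyte culture at 0.3% parasitemia and 2.5% hematocrit. Data normalised to DMSO and 0.29 uM artemisinin, with plate-drift correction.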
(qHTS replaces the single test concentration by a dilution series.)

For the next assay, the system named is AS120. The description is as above. As to conditions: P. falciparum in erythrocytes, SYBR Green DNA, 72 h; series mostly up to 12.8 µM. The procedure, abridged: as §1
A further assay has as its system CP191. The assay is described as above. As to conditions: P. falciparum in erythrocytes, SYBR Green DNA, 72 h; series mostly up to 12.8 µM. The essentials: as §1
The subject of a further assay is CP237. The assay is described as above. As to conditions: P. falciparum in erythrocytes, SYBR Green DNA, 72 h; series mostly up to 12.8 µM. The procedure, abridged:
as §1

In a further assay the test system is CP247. The assay is described as above. As to conditions: P. falciparum in erythrocytes, SYBR Green DNA, 72 h; series mostly up to 12.8 µM. The procedure, abridged:
as §1

The next assay relates to CP297. The description is as above. As to conditions: P. falciparum in erythrocytes, SYBR Green DNA, 72 h; series mostly up to 12.8 µM. The essentials: as §1
Another assay relates to CP315. Described as above. As to conditions: P. falciparum in erythrocytes, SYBR Green DNA, 72 h; series mostly up to 12.8 µM. The essentials:
as §1

The subject of the next assay is CP329. Described as above. As to conditions: P. falciparum in erythrocytes, SYBR Green DNA, 72 h; series mostly up to 12.8 µM. The procedure, abridged:
as §1

The next assay has as its system ECU. Described as above. As to conditions: P. falciparum in erythrocytes, SYBR Green DNA, 72 h; series mostly up to 12.8 µM. The procedure, abridged:
as §1

Another assay has as its system JCK. The assay is described as above. As to conditions: P. falciparum in erythrocytes, SYBR Green DNA, 72 h; series mostly up to 12.8 µM. The essentials:
as §1

Another assay deals with TAB113. The assay is described as above. As to conditions: P. falciparum in erythrocytes, SYBR Green DNA, 72 h; series mostly up to 12.8 µM. The procedure, abridged:
as §1

In a further assay the test system is W2. The description is as above. As to conditions: P. falciparum in erythrocytes, SYBR Green DNA, 72 h; series mostly up to 12.8 µM. The procedure, abridged: as §1
The test system of another assay is ATS189. The assay is described as above. As to conditions: P. falciparum in erythrocytes, SYBR Green DNA, 72 h; series mostly up to 12.8 µM. The essentials:
as §1

Another assay deals with CP185. The assay is described as above. As to conditions: P. falciparum in erythrocytes, SYBR Green DNA, 72 h; series mostly up to 12.8 µM. The essentials:
as §1

For the next assay, the system named is CP256. The assay is described as above. As to conditions: P. falciparum in erythrocytes, SYBR Green DNA, 72 h; series mostly up to 12.8 µM. The procedure, abridged: as §1
A further assay concerns N140. The description is as above. As to conditions: P. falciparum in erythrocytes, SYBR Green DNA, 72 h; series mostly up to 12.8 µM. The procedure, abridged:
as §1

For a further assay, the system named is PAD. Described as above. As to conditions: P. falciparum in erythrocytes, SYBR Green DNA, 72 h; series mostly up to 12.8 µM. The essentials: as §1
For another assay, the system named is PC49. The description is as above. As to conditions: P. falciparum in erythrocytes, SYBR Green DNA, 72 h; series mostly up to 12.8 µM. The essentials: as §1

Inconclusive results are not listed. The source made the active and inactive calls. Unless noted, calls come from the whole dose curve; as a rule, active = well fitted curve in the direction sought with a large enough effect; inconclusive = small, poorly fitted or top-dose-only effect, or another doubt; inactive = no such curve, though single readings can be large; an effect the other way counts as inactive or inconclusive.

In the case of `CCN1CCC[C@@H](OC(=O)C(c2ccccc2)c2ccccc2)C1`, the compound was called inactive in assay [1]. The Potency result (in assay [2]; with 3D7; in the assay on AS120; with CP191; in the assay on CP247; in the assay on CP297) was “inactive” each time. Besides, the Potency entry in the assay on CP315, with CP329, with ECU, in the assay on JCK and in the assay with TAB113 was “inactive” each time. Moreover, the values for the Potency in the assay with CP237 and with W2 were 1.78 µM (active) and 1.44 µM (active), respectively.
`CC(C)(C)NC[C@H](O)COc1cccc2c1C[C@@H](O)[C@@H](O)C2`: the compound was classed as inactive in assay [1]. The Potency result (in [2]; in the assay on 3D7; in the assay with AS120; with ATS189; in the assay with CP185; in the assay with CP191) was “inactive” in each case. Besides, the Potency result in the assay on CP237, in the assay with CP247, in the assay with CP256, in the assay with CP297, in the assay on CP315 and in the assay with CP329 was “inactive” throughout. Moreover, the Potency entry with ECU, with JCK, in the assay on N140, in the assay on PAD, in the assay on PC49 and in the assay with TAB113 was “inactive” in each case. Further, the Potency result in the assay on W2 is “inactive”.
As to `C[C@H](O)Cn1cnc2c1c(=O)n(C)c(=O)n2C`, the outcome in [1] was inactive. The Potency entry (in assay [2]; in the assay with 3D7; in the assay on AS120; with ATS189; with CP185; with CP191) was “inactive” in each case. In addition, the Potency result with CP237, with CP247, with CP256, in the assay with CP297, in the assay with CP315 and in the assay with CP329 was “inactive” throughout. The Potency result in the assay with ECU, in the assay with JCK, with N140, with PAD, with PC49 and in the assay with TAB113 was “inactive” in each case. For the same compound, the Potency result in the assay with W2 was “inactive”.
Consider `NC[C@@H]1O[C@H](O[C@@H]2[C@H](O[C@@H]3O[C@H](CO)[C@@H](O)[C@@H]3O)[C@@H](O)[C@@H](N)C[C@H]2N)[C@@H](N)[C@H](O)[C@@H]1O`, for which, in [1], the compound was called inactive. The Potency entry (in [2]; in the assay with 3D7; in the assay on AS120; in the assay with ATS189; in the assay with CP185; in the assay on CP191) was “inactive” each time. Moreover, the Potency entry in the assay on CP237, with CP247, with CP256, with CP297, with CP315 and with CP329 was “inactive” each time. Moreover, the Potency entry with ECU, with JCK, in the assay with N140, in the assay on PAD, with PC49 and in the assay with TAB113 was “inactive” each time. In addition, in the assay on W2, the Potency entry is “inactive”.
Turning to `CC(=O)N(C[C@@H](C)C(=O)O)c1c(I)cc(I)c(N)c1I`, in assay [1], the call was inactive. For the same compound, the Potency entry (in assay [2]; in the assay with 3D7; with AS120; in the assay with ATS189; in the assay on CP185; in the assay on CP191) was “inactive” in each case. Moreover, the Potency entry with CP237, in the assay with CP247, in the assay with CP256, with ECU, in the assay on JCK and with N140 was “inactive” in each case. The Potency result in the assay on PAD, in the assay on PC49 and with TAB113 was “inactive” throughout.
`CCOC(=O)O[C@@H](C)OC(=O)[C@@H]1N2C(=O)[C@@H](NC(=O)[C@@H](N)c3ccccc3)[C@H]2SC1(C)C`: the result in assay [1] was inactive. The Potency result (in assay [2]; in the assay on 3D7; in the assay on AS120; in the assay with ATS189; in the assay on CP185; with CP191) was “inactive” each time. Moreover, the Potency entry with CP237, with CP247, with CP256, with CP297, in the assay with CP315 and in the assay on CP329 was “inactive” throughout. Besides, the Potency entry in the assay on ECU, in the assay on JCK, in the assay on N140, in the assay with PAD, in the assay with PC49 and in the assay on TAB113 was “inactive” each time. In the assay with W2, the Potency was 5.73 µM (active).
Consider `C[C@@H](CNC1CCCCC1)OC(=O)c1ccccc1`, for which, in [1], the compound was classed as inactive. Besides, the Potency result (in assay [2]; with CP185; in the assay on CP315; in the assay with CP329) was “inactive” in each case. Moreover, the Potency in the assay on ATS189 was 3.16 µM (active); in the assay with CP237, 3.16 µM (active); with PAD it was 3.16 µM (active); with W2, 2.28 µM (active).
Regarding `CC1(C)[C@@H](OC(=O)CCC(=O)O)CC[C@@]2(C)[C@H]1CC[C@@]1(C)[C@H]2C(=O)C=C2[C@H]3C[C@](C)(C(=O)O)CC[C@]3(C)CC[C@@]21C`, the compound was called inactive in assay [1]. Further, the Potency result (in assay [2]; in the assay on 3D7; with AS120; in the assay on ATS189; in the assay on CP185; in the assay on CP191) was “inactive” in each case. The Potency entry with CP237, with CP247, in the assay with CP256, with CP297, with CP315 and in the assay on CP329 was “inactive” each time. The Potency entry in the assay on ECU, in the assay with JCK, in the assay with N140, with PAD, in the assay on PC49 and in the assay with TAB113 was “inactive” each time. The Potency result with W2 was “inactive”.
